Assay results as given in PubChem BioAssay (NCATS).
Inconclusive results are not listed. Unless noted, calls come from the whole dose curve; as a rule, active = well fitted curve in either direction with a large enough effect (not every such curve was filed as active); inconclusive = small, poorly fitted or top-dose-only effect, or another doubt; inactive = flat fitted curve, though single readings scatter.

Key:
[1] = AP1 Signaling Pathway (AID 357); details: ME-180 AP-1-bla reporter, EGF-induced, beta-lactamase ratio, 5 h; at 17.2 µM (top of the series) unless noted; note: % is set by controls: 0 for no effect and ±100 for the full control effect
How it was run: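 Modulation of EGF-driven AP-1 transcription was assessed with a beta-lactamase reporter in ME-180 cells. Compound and EC50 EGF were co-incubated 5 hours at 37 °C before 2.5-hour CCF4 loading at room temperature and dual-emission reading.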

[2] = NFAT Signaling Pathway (AID 444); details: Jurkat NFAT-bla M1, carbachol, beta-lactamase ratio, 5 h; at 17.2 µM (top of the series) unless noted;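 note: carbachol stimulus at about its EC50 of 1 µM final; % is set by controls: 0 for no effect and ±100 for the full control effect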
How it was run: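 Jurkat cells carrying an NFAT-driven β-lactamase reporter and co-transfected muscarinic M1 receptor were treated with compound plus carbachol (1 uM final, an EC50 level) for 5 h at 37 °C. CCF4 loading followed for 1 h at RT; 460/530 nm ratio gave %activity.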

[3] = Stat Signaling Pathway (AID 446); details: ME-180 (cervical carcinoma) SIE beta-lactamase reporter, IL-6 stimulated, 5 h; at 17.2 µM (top of the series) unless noted;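 note: ME-180 cervical cancer cells given 40 pM IL-6 alongside compound; SIE-controlled beta-lactamase reporter measured as 460/530 nm FRET emission ratio; % is set by controls: 0 for no effect and ±100 for the full control effect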
How it was run: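 FRET read-out (405 nm excitation, 460/530 nm emission) of a beta-lactamase reporter under a STAT-inducible element in ME-180 cervical carcinoma cells. Cells with compound receive 40 pM IL-6 for 5 h. Values are normalised to AC90 stimulation and AC90 JAK-inhibitor controls.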

[4] = target: Glucocorticoid receptor (Homo sapiens) (UniProt P04150); assay: GR-GFP Redistribution (AID 450;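 active = compounds whose dose series gives a full or clear partial fitted curve of increased nuclear translocation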; note: potency is the fitted concentration of half-maximal effect)
Chain of Glucocorticoid receptor (Homo sapiens) (P04150 whole entry, looked up): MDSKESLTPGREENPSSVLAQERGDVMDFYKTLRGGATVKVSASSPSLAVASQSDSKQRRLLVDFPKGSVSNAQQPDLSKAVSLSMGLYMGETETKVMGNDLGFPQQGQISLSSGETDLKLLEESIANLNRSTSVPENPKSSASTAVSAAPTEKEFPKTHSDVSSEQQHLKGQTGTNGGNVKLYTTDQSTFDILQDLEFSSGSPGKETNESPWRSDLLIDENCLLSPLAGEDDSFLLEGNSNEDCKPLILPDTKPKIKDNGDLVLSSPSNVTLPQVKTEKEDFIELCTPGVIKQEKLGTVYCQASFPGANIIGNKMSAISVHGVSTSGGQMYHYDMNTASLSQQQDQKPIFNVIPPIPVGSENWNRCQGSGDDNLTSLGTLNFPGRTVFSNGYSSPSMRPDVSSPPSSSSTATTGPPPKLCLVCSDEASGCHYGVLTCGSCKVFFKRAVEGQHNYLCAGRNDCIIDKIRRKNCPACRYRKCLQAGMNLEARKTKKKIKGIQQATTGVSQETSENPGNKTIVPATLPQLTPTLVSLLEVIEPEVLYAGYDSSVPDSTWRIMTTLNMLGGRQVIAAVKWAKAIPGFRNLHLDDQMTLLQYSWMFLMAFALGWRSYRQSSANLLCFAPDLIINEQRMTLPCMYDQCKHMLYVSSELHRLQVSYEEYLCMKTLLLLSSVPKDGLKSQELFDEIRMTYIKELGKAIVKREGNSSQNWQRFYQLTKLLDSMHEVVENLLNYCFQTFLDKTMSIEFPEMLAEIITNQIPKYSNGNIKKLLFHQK

COC(=O)c1cc(Br)c(=O)n(-c2cc(C)on2)c1
inactive: activity change, negative = inhibition [1] 8.72% | activity change, negative = inhibition [2] 12.9% | activity, negative = inhibition [3] 7.11% | Potency [4] > 20.6 µM

COC(=O)c1ccc(-c2sc3nc(N4CCOCC4)c4c(c3c2N)CC(C)(C)OC4)o1
inactive: activity change, negative = inhibition [1] -12.7% | activity change, negative = inhibition [2] -1.53% | activity, negative = inhibition [3] 5.68%

COC(=O)C(NC(C)=O)(Nc1ccccn1)C(F)(F)F (centres undefined)
inactive: activity change, negative = inhibition [1] -1.38% | activity change, negative = inhibition [2] 5.18% | activity, negative = inhibition [3] 0.0282% | Potency [4] > 20.6 µM

C=C(Br)Cn1c(CCCC)nc2ccccc21
inactive: activity change, negative = inhibition [1] -12.4% | activity change, negative = inhibition [2] 1.5% | activity, negative = inhibition [3] 4.16%

CCOc1ccc(C2=Nn3c(nnc3-c3cccnc3)SC2)cc1
inactive: activity change, negative = inhibition [1] 3.18% | activity change, negative = inhibition [2] -2.85% | activity, negative = inhibition [3] -4.46% | Potency [4] > 20.6 µM

COC(=O)c1cc(S(=O)(=O)N2CCOCC2)c(N2CCOCC2)cc1N1CCOCC1
inactive: activity change, negative = inhibition [1] -1.61% | activity change, negative = inhibition [2] 5.16% | activity, negative = inhibition [3] 5.81%

Cc1cc(C)n(-c2ncnc3sc(C)c(C)c23)n1
inactive: activity change, negative = inhibition [1] -15.7% | activity change, negative = inhibition [2] -7.26% | activity, negative = inhibition [3] 6.68%

Cc1nc(=O)c(-c2ccccc2)c(C)n1-c1ccc(S(N)(=O)=O)cc1
inactive: activity change, negative = inhibition [1] 7.15% | activity change, negative = inhibition [2] -1.07% | activity, negative = inhibition [3] 7.76% | Potency [4] > 20.6 µM

Cn1c(=O)n(C)c2cc(C(=O)c3ccccc3)ccc21
inactive: activity change, negative = inhibition [1] 17.6% | activity change, negative = inhibition [2] -28.2% | activity, negative = inhibition [3] -6.62% | Potency [4] > 20.6 µM

Cc1ccc(C2/C(=C(/O)c3cnn(-c4ccccc4)c3C)C(=O)C(=O)N2CCN2CCOCC2)o1 (centres undefined)
inactive: activity change, negative = inhibition [1] -8.72% | activity change, negative = inhibition [2] 16.8% | activity, negative = inhibition [3] -14.9% | Potency [4] > 20.6 µM

COC(=O)COn1c(SCC(=O)OC)nc2ccccc2c1=O
inactive: activity change, negative = inhibition [1] 2.38% | activity change, negative = inhibition [2] 3.27% | activity, negative = inhibition [3] -1.3% | Potency [4] > 20.6 µM

CCOC(=O)c1[nH]c2ccccc2c1NC(=O)CN(C)C
inactive: activity change, negative = inhibition [1] 1.77% | activity change, negative = inhibition [2] -6.47% | activity, negative = inhibition [3] 1.63%

CCOC(=O)CC1=C(C(=O)OCC)C(c2cc(OC)c(OC)cc2OC)C(C#N)=C(N)O1 (centres undefined)
inactive: activity change, negative = inhibition [1] 0.567% | activity change, negative = inhibition [2] -1.8% | activity, negative = inhibition [3] 10.5% | Potency [4] > 20.6 µM

C=C(C)CN1CCN(c2c(CCC#N)c(C)c(C#N)c3nc4ccccc4n23)CC1
inactive: activity change, negative = inhibition [1] 6.83% | activity change, negative = inhibition [2] 20% | activity, negative = inhibition [3] 9.9%

COc1ccc(-n2ncc3c(Nc4cccc(C)c4)ncnc32)cc1
inactive: activity change, negative = inhibition [1] 1.56% | activity change, negative = inhibition [2] -11.9% | activity, negative = inhibition [3] -27.7% | Potency [4] > 20.6 µM
